Reference: the supplement of paper PMC10849652
The full data set covers some 8,800 targets. This sample favours those with a hit. About 0.5% of all pairs of compound and target were hits.

Assays:
Assay in all cases: log2 fold change, soluble protein after heating vs DMSO (PISA); higher = thermal stabilisation; K562 lysate, 10 uM; active = over 0.2 and 3.5 SD of the protein, either way, in both replicates (recomputed)
[1] = compound: C#Cc1cccc(Nc2ncnc3cc(OCCOC)c(OCCOC)cc23)c1 [erlotinib]
Summary of the method: (§1)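 Log-two fold change in thermal stability relative to solvent controls is reported from duplicates. For each sample, crude K562 extract from dounce-homogenised pellets in PBS pH 7.4 with 1 mM MgCl2, at 1 mg/mL protein, was treated with 10 μM compound for 30 min. Aliquots heated for 3 min across 48°C-58°C were pooled, brought to 0.5% NP-40 at 4°C and cleared at 21,000xg for 90 min. The supernatant was quantified by TMTpro 16plex LC-MS/MS with channel sums equalised.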

[2] = compound: C/C(=N\NC(=O)C1=CC(=CC=C1)S(=O)(=O)N2CCOCC2)/C3=C(C=CC(=C3)Cl)O
Summary of the method: as §1

[3] = compound: C1=CC(=CC=C1C2=NC3=C(N2)C=C(C=C3)C(=O)N)OC4=CC=C(C=C4)Cl
Summary of the method: as §1

[4] = compound: C1=CC2=C(C=CC(=C2)/C=C\3/C(=O)NC(=NCC4=CC=CS4)S3)N=C1
Summary of the method: as §1

[5] = compound: C1=CC2=NC=CN=C2C=C1/C=C/3\C(=O)NC(=O)S3
Summary of the method: as §1

[6] = compound: C1=CC=C(C=C1)C2=NC(=C(N2)C3=CC=NC=C3)C4=CC(=C(C=C4)Cl)O
Summary of the method: as §1

[7] = compound: C1=CC=C2C(=C1)C3=NNC4=CC=CC(=C43)C2=O
Summary of the method: as §1

[8] = compound: C1CCN(C1)C(=O)NC2=CC=CC(=C2)NC3=NC=C(C(=N3)NCCC4=CN=CN4)Br
Summary of the method: as §1

[9] = compound: C1CN(CCC1(CC2=CC=C(C=C2)Cl)N)C3=NC=NC4=C3C=CN4
Summary of the method: as §1

[10] = compound: C1COCCN1CCN2C3=CC=CC=C3N=C2NC(=O)C4=CC(=CC=C4)[N+](=O)[O-] [IRAK-1-4 Inhibitor I]
Summary of the method: as §1

Measured: log2 fold change

SMG7 (UniProt Q92540)
Chain of UniProt Q92540 (Q92540 whole entry, looked up): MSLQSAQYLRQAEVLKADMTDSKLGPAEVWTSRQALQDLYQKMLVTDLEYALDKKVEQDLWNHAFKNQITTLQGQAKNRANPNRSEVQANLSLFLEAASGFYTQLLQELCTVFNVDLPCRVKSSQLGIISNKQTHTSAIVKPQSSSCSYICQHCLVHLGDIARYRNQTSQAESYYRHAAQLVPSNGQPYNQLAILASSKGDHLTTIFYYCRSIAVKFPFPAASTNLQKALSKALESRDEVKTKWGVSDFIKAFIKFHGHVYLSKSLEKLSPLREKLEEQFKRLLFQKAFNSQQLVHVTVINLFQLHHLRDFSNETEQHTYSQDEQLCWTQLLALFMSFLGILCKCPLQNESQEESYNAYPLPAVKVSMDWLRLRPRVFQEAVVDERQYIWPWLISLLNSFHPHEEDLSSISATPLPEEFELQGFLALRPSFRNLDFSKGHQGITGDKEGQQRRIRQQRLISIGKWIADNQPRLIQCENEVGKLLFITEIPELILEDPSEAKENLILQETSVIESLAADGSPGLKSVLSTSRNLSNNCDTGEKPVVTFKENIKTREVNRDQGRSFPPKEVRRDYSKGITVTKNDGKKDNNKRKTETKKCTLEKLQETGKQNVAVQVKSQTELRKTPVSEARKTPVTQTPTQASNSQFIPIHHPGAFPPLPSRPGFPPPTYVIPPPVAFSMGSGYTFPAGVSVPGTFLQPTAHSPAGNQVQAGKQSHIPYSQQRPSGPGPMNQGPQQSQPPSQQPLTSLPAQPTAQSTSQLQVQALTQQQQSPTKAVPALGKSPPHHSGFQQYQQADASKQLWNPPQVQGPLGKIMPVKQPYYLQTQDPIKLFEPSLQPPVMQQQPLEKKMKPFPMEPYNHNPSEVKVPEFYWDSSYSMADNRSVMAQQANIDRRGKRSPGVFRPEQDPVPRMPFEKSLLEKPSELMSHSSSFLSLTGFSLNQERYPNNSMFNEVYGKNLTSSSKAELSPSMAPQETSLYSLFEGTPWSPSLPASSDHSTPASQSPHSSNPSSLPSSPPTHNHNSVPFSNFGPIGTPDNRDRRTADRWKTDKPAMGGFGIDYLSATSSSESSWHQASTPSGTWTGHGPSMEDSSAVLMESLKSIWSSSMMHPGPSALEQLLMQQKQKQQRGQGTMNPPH
inactive: [1] 0.007 | [2] -0.03 | [3] -0.022 | [4] -0.058 | [5] -0.066 | [6] -0.047 | [7] -0.032 | [8] -0.077 | [9] -0.01 | [10] -0.011

SMAD9 (UniProt O15198)
Chain of UniProt O15198 (O15198 whole entry, looked up): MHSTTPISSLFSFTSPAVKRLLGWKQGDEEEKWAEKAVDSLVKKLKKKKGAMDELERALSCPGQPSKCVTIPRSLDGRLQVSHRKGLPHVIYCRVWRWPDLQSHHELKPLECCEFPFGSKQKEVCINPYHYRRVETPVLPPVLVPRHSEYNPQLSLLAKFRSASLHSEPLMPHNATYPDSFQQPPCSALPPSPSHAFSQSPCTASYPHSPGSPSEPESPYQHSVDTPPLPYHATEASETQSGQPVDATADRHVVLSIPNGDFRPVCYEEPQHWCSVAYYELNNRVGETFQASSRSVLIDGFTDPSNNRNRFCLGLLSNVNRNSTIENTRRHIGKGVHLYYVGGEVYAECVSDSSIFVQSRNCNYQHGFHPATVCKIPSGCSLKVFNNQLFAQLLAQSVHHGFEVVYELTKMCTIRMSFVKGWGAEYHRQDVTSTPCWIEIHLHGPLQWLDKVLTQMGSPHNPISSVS
inactive: [1] 0.005 | [2] 0.048 | [3] -0.037 | [4] 0.007 | [5] 0.018 | [6] 0.053 | [7] 0.017 | [8] -0.048 | [9] -0.059 | [10] 0

SSBP3 (UniProt Q9BWW4)
Chain of UniProt Q9BWW4 (Q9BWW4 whole entry, looked up): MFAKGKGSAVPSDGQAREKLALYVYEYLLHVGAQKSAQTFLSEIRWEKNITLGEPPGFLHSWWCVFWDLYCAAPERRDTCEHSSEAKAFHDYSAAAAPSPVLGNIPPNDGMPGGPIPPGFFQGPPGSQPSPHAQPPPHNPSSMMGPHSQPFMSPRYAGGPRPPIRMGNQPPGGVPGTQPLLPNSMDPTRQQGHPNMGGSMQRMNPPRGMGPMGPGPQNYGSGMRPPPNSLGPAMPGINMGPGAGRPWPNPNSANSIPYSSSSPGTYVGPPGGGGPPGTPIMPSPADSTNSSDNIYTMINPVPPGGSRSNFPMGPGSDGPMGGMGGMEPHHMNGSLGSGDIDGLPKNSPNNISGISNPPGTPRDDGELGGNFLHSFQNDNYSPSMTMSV
inactive: [1] 0.038 | [2] -0.09 | [3] 0.004 | [4] 0.026 | [5] 0.129 | [6] -0.048 | [7] 0.018 | [8] -0.054 | [9] 0.013 | [10] 0.041

TAPT1 (UniProt Q6NXT6)
Chain of UniProt Q6NXT6 (Q6NXT6 whole entry, looked up): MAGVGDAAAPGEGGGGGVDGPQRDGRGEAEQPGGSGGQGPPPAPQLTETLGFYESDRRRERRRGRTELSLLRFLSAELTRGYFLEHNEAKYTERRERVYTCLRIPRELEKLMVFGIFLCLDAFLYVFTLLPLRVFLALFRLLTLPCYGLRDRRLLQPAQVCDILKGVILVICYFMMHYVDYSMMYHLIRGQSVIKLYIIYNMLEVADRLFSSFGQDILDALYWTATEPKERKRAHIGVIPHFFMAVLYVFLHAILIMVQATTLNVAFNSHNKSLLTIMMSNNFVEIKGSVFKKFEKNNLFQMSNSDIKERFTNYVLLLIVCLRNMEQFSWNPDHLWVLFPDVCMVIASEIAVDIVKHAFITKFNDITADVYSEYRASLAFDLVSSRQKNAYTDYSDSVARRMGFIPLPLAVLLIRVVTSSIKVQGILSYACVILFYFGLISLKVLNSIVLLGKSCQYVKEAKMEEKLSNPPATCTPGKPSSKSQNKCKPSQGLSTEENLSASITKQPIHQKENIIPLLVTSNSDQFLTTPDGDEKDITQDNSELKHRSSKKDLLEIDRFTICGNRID
inactive: [1] 0 | [2] -0.092 | [3] 0.068 | [4] -0.038 | [5] -0.001 | [6] -0.059 | [7] -0.039 | [8] -0.059 | [9] 0.01 | [10] 0.002

TARBP2 (UniProt Q15633)
Chain of UniProt Q15633 (Q15633 whole entry, looked up): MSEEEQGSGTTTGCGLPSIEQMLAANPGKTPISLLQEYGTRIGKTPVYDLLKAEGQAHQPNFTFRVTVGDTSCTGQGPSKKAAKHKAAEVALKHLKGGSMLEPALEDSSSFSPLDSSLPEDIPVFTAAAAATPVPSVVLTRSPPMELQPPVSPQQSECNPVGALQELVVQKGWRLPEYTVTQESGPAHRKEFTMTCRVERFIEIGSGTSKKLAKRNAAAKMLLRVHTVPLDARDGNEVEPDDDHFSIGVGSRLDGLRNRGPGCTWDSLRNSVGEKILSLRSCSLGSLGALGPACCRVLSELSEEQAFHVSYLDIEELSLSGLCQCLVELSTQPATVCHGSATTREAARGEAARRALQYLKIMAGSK
inactive: [1] 0.03 | [2] -0.095 | [3] -0.066 | [4] -0.026 | [5] 0.007 | [6] 0.027 | [7] -0.029 | [8] 0.012 | [9] -0.002 | [10] 0.011

SSX5 isoform 2 (UniProt O60225)
Chain of UniProt O60225 (O60225 whole entry, looked up): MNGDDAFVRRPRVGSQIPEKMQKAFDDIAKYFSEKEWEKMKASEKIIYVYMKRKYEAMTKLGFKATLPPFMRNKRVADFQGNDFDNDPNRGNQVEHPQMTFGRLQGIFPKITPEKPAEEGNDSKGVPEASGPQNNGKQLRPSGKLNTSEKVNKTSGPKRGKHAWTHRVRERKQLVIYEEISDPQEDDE
inactive: [1] -0.302 | [2] 0.12 | [3] -0.142 | [4] 0.195 | [5] -0.125 | [6] 0.043 | [7] -0.027 | [8] 0.23 | [9] -0.219 | [10] 0.007

SLC39A11 (UniProt Q8N1S5)
Chain of UniProt Q8N1S5 (Q8N1S5 whole entry, looked up): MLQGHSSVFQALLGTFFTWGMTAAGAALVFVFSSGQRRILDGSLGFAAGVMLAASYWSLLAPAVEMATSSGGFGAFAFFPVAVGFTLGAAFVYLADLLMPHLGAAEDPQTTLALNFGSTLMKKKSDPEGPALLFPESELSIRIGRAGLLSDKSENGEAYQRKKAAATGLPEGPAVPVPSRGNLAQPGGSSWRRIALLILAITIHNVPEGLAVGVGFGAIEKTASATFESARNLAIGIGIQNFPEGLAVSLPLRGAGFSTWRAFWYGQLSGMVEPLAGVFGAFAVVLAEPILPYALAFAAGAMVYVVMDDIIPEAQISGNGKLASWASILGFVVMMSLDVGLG
active: [8] 0.385
inactive: [1] -0.093 | [2] 0.116 | [3] -0.047 | [4] -0.139 | [5] -0.071 | [6] 0.05 | [7] 0.062 | [9] 0.058 | [10] -0.053

SLC20A1 (UniProt Q8WUM9)
Chain of UniProt Q8WUM9 (Q8WUM9 whole entry, looked up): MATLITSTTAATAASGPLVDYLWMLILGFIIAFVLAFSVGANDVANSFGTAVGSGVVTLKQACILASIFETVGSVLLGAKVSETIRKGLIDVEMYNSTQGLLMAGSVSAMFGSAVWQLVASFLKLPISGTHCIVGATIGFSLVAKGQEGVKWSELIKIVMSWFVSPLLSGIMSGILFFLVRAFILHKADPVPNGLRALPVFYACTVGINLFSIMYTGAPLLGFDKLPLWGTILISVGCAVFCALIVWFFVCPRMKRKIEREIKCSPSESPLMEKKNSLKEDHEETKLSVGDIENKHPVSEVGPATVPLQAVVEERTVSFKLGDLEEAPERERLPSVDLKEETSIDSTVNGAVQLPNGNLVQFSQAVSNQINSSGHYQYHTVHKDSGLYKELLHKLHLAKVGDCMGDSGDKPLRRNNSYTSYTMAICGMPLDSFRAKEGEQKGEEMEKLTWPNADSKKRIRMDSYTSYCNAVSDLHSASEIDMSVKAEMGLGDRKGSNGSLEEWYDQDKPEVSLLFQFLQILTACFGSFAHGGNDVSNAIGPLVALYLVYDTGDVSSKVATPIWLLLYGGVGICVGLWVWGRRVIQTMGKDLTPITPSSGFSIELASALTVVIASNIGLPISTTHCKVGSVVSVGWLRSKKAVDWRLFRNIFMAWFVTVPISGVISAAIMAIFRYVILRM
inactive: [1] 0.032 | [2] 0.059 | [3] 0.089 | [4] -0.097 | [5] 0.005 | [6] 0.02 | [7] 0.085 | [8] 0.069 | [9] 0.214 | [10] 0.05
